A word on the % Inhibition: it is the change of the read-out against control, counted positive when it falls.

The campaign covered roughly 13,000 compounds. About 3,200 (25%) showed an effect of 50% or more. The list shows a part of the results.

The test relates to P. falciparum stage V gametocytes. More on the design: BacTiter-Glo ATP luminescence viability of purified stage V gametocytes in 384-well plates, per cent inhibition versus DMSO. The settings on record: 48 h, 5 µM; inhibitor.
For the molecule `O=C(Nc1ccc(F)c(F)c1)c1ccc(CN2CCCN(Cc3cccc(O)c3)CC2)cc1` [TCMDC-136390], the “% Inhibition” value is -4.727%.

Turning to `O=C(NC(CCCN1CCC2(CC1)OCc1ccccc12)c1ccc(Cl)c(Cl)c1)c1cc(C(F)(F)F)cc(C(F)(F)F)c1` (stereo not drawn) [TCMDC-141897], the “% Inhibition” value is 69.2%. The result for `CCCCN=C(N)Nc1ccc(OCCCOc2ccc(NC(N)=NCCCC)cc2)cc1` [TCMDC-137616] reads 55.77%. For `COc1cc(C)c(C(O)CNC(C)CCc2ccccc2)cc1C` (stereo not drawn) [TCMDC-131251], the “% Inhibition” value is listed as 28.09%.

Take `COC(=O)C(Cc1ccccc1)NC(=O)NC1CCN(c2ccnc(Nc3ccc(F)cc3)n2)C1` (centres unmarked) [TCMDC-133597]: the “% Inhibition” value worked out at 34.56%. The figure for `CC(C)(Cc1ccc(Cl)cc1)NCCCCCCNCCc1ccc(O)c(O)c1` [TCMDC-131277] is 114.6%. With `COc1ccc(Cl)cc1NC(=O)C(C)N1CCN(S(=O)(=O)c2ccccc2F)CC1` (stereo not drawn) [TCMDC-123567], the “% Inhibition” value is -51.26%. The result for `COc1ccc(S(=O)(=O)NC2CCN(CCCOc3ccnc4cc(Cl)ccc34)C2)cc1OC` (centres unmarked) [TCMDC-136146] reads -25.22%; that for `Fc1cccc(C=NNc2ccnc3ccccc23)c1` [TCMDC-142058], -35.92%.

Take `O=C(NC1CCCCC1)N(Cc1cccc(-c2ccc(CNCc3ccc4c(c3)OCO4)cc2)c1)C1CCN(Cc2ccccc2)CC1` [TCMDC-140632]: the “% Inhibition” value is 106.9%. The result for `NC(N)=Nc1nc(CCCCCCCCc2csc(N=C(N)N)n2)cs1` [TCMDC-137552] reads 85.12%; that for `Cc1ccc(-c2ccc3c(c2)C=C(C(=O)NCC2CCN(CC4CCN(C(=O)/C=C/c5ccc(Cl)c(Cl)c5)CC4)CC2)CCC3)cc1` [TCMDC-140646], 108.7%. Consider `Cc1cc(NCCc2cccc(F)c2)nc(/N=C(\N)Nc2cccc(C(F)(F)F)c2)n1` [TCMDC-138508], for which the “% Inhibition” value is 57.1%. The result for `O=C(Nc1cccc(OC2CCN(Cc3ccsc3)CC2)c1)c1ccc(C(F)(F)F)cc1` [TCMDC-133737] reads -11.34%; that for `COc1cc(NC(=O)N2CCOC(CCN3CCC(c4ccccc4)CC3)(c3ccc(Cl)c(Cl)c3)C2)cc(OC)c1` (centres unmarked) [TCMDC-135343], -16.83%; that for `CCC(C)NS(=O)(=O)c1ccc2nc(Nc3ccc(C)c(Cl)c3)n(C3CCCCC3)c2c1` (stereo not drawn) [TCMDC-136233], -49.77%.

Take `COc1ccc2nccc([C@@H](O)CN3CCC(NC(=O)c4cc5ccccc5[nH]4)CC3)c2c1` [TCMDC-140780]: the “% Inhibition” value is on record as -18.21%. The figure for `COc1ccc(CNCc2ccsc2)cc1-c1ccc(OC)c(S(=O)(=O)NCCN2CCCC2)c1` [TCMDC-132296] is 104.6%; for `Cc1cc(NC(c2ccc(Cl)cc2)c2ccc3cccnc3c2O)no1` (centres unmarked) [TCMDC-123828] it is 23.63%; for `CCn1ccc2c3c(N)nc(N)nc3ccc21` [TCMDC-139864] it is 0.4857%. The figure for `Nc1c2c(nc3ccc(NC(=O)CCCCCCc4ccccc4)cc13)CCCC2` [TCMDC-139056] is 74.85%; for `CC(C)NCc1ccc(-c2ccc(NC(=O)c3ccc(Cl)cc3)cc2)cc1` [TCMDC-132586] it is 47.91%. For the molecule `CCCN(CCC)C(=S)N=Nc1c(O)[nH]c2ccccc12` [TCMDC-138078], the “% Inhibition” value was -20.57%. The figure for `CC(C)C[C@H](NC(=O)c1ccc(OCCN2CCOCC2)cc1)C(=O)NC(/C=N/N1CCCC1=O)C(C)C` (some centres unmarked) [TCMDC-136276] is 20.05%. The figure for `CCN(CCCN1CCCCC1)c1cc(C)nc(Nc2ccc(C)c(Cl)c2)n1` [TCMDC-132438] is -8.632%; for `CC(C)(C)c1ccc(-c2nc3c(ccc4nc(N)nc(N)c43)[nH]2)cc1` [TCMDC-137984] it is 112.2%; for `Cc1ccc(NC(=O)Nc2ccc(I)c(OCCN(C)C)c2)cc1Cl` [TCMDC-139122] it is -20.44%. The result for `c1ccc(-c2nc(NCCCn3ccnc3)cc(-c3ccncc3)n2)cc1` [TCMDC-125417] reads 49.28%; that for `CCOc1cc(C)ccc1C1CCN(CCCCNC(=O)c2ccc(-c3ccc(C(F)(F)F)cn3)cc2)CC1` [TCMDC-138535], 16.24%. Consider `Cc1nnc2sc(-c3cccc(NC(=O)c4ccc(N5CCCCC5)c([N+](=O)[O-])c4)c3)nn12` [TCMDC-125211], for which the “% Inhibition” value is recorded as 2.608%. The result for `CCCCc1ccc(NC(=O)Nc2ccc3c(c2)CCNCC3)cc1` [TCMDC-141500] reads 0.2373%; that for `O=C(Nc1cc(Cl)ccc1O)c1cc(-c2ccccc2O)no1` [TCMDC-125274], -14.42%; that for `CC1(C)N=C(N)N=C(N)N1OCCCCOc1ccccc1` [TCMDC-131658], 4.25%. The figure for `Clc1ccc(CNCC2CCN(CC3CCCCC3)CC2)cc1Cl` [TCMDC-139467] is -4.599%; for `COC(=O)c1cccc(CNCc2cccc(-c3cccc(-c4nc5cc(C(F)(F)F)ccc5[nH]4)c3)c2)c1.O=C(O)C(F)(F)F` [TCMDC-132949] it is 2.495%. Turning to `O=C(NC(c1ccc(Cl)cc1)c1ccc2cccnc2c1O)c1ccccc1` (centres unmarked) [TCMDC-123829], the “% Inhibition” value is listed as -93.03%. For `Cc1cccc2[nH]c(-c3ccc(-c4ccc(CN5CCCC5CN)cc4)cc3)nc12` (centres unmarked) [TCMDC-132999], the “% Inhibition” value was determined as 66.58%. The figure for `COc1ccc(Nc2nccc(N3CCC(NC(=O)Nc4cccc(OC)c4)C3)n2)cc1` (centres unmarked) [TCMDC-133616] is -47.96%; for `CNS(=O)(=O)CCNCc1ccc(-c2ccc3ncnc(Nc4ccc(OCc5ccccc5)cc4)c3c2)o1` [TCMDC-138102] it is -59.33%. The result for `c1ccc(-n2cncn2)cc1` [TCMDC-124291] reads 2.88%; that for `N#Cc1ccc(-c2ccc(OCC(O)CN3CCCN(C(=O)C(c4ccc5c(c4)OCO5)N4CCN(C/C=C/c5ccccc5)CC4)CC3)cc2)cc1` (centres unmarked) [TCMDC-141496], 18.87%.

`Cc1nc(-c2ccc(-c3ccc(NC(=O)c4coc5ccc(N6CC(C)NC(C)C6)cc45)cc3)c(C)c2)no1` (centres unmarked) [TCMDC-141309]: the “% Inhibition” value was determined as -4.933%.

For `COc1cc(Nc2ncc3c(C)nc(-c4cc5ccccc5[nH]4)n3n2)cc(OC)c1OC` [TCMDC-138905], the “% Inhibition” value worked out at 5.084%. The result for `COc1cc(-c2nc(-c3ccccc3)c(-c3ccccc3)[nH]2)ccc1OCCN(C)C` [TCMDC-137716] reads -85.41%.

With `CCNC[C@@H](O)[C@H](Cc1ccccc1)NC(=O)c1cc2c3c(c1)c(CC)cn3CCS(=O)(=O)N2C` [TCMDC-135800], the “% Inhibition” value was 27.6%. Turning to `O=C(Nc1cccc(CN2CCN(Cc3cccc(O)c3)CC2)c1)c1cc2ccccc2s1` [TCMDC-134623], the “% Inhibition” value was -8.756%. The figure for `CN(c1ccc(F)cc1)S(=O)(=O)c1ccc(Cl)c(C(=O)Nc2cccc(C#N)c2)c1` [TCMDC-123717] is 11.84%; for `COc1ccc(-c2ccc([N+](=O)[O-])cc2C(=O)NCC(C)Oc2ccc(C(F)(F)F)cc2)cc1` (centres unmarked) [TCMDC-132304] it is 94.55%; for `Cc1ccc(NC(=O)Nc2cccc(Cl)c2)cc1-c1ccc(C(=O)Nc2ccncc2)cc1` [TCMDC-133699] it is 10.77%. The figure for `COc1ccc(-c2nc(NC(=O)Cc3coc4cc(OC)ccc34)sc2C)cc1` [TCMDC-124497] is 27.62%; for `COc1ccc(CC(=O)NC(CCCN2CCC3(CC2)OCc2ccccc23)c2ccc(Cl)c(Cl)c2)cc1` (centres unmarked) [TCMDC-141898] it is -52.62%. The figure for `CS(=O)(=O)CCNC(=O)c1ccc(-c2cc3c(Nc4ccc5c(cnn5Cc5ccccc5)c4)ncnc3cn2)o1` [TCMDC-138125] is 1.646%; for `COc1ccccc1C(=O)C1CCCN(C(=O)c2ccccc2C(F)(F)F)C1` (centres unmarked) [TCMDC-124693] it is -57%. For the molecule `O=C(Cc1c[nH]cn1)Nc1ccc(-c2ccc(-c3nc4ccccc4[nH]3)s2)cc1` [TCMDC-136939], the “% Inhibition” value was -25.08%.

In the case of `Cn1ccnc1S(=O)(=O)CCNCc1ccc(-c2ccc3ncnc(Nc4ccc(OCc5cccc(F)c5)c(Cl)c4)c3c2)o1` [TCMDC-138564], the “% Inhibition” value is on record as 21.76%. Take `Nc1ccncc1C(=O)NCCCCN1CCN(c2nsc3ccccc23)CC1` [TCMDC-137310]: the “% Inhibition” value is 70.91%. Turning to `Cc1ccnc(NC(=O)c2cc(-c3cccc([N+](=O)[O-])c3)nc3onc(C)c23)c1` [TCMDC-124591], the “% Inhibition” value was 3.347%. The result for `O=C(Nc1ccc(Cl)cc1)Nc1cccc(-c2ccc(-c3nc4ccccc4[nH]3)cc2)c1` [TCMDC-133182] reads -15.2%; that for `Cc1cc(=O)c2cc(Oc3cccc(OC(F)(F)F)c3)ccc2[nH]1` [TCMDC-132124], -25.2%. The result for `CCN1CCC(NCc2ccc(-c3ccc(Cl)s3)cc2)CC1` [TCMDC-141263] reads 93.74%; that for `COC[C@H]1CCCN1Cc1ccc(-c2ccc(-c3nc4ccccc4[nH]3)s2)cc1` [TCMDC-136785], -1.728%; that for `CCN(CC)CCN(Cc1ccc(-c2ccc(Br)cc2)cc1)C(=O)Cn1c(CCc2cccc(F)c2F)nc(=O)c2ccccc21` [TCMDC-141305], 51.66%. With `O=C(Nc1ccc(Cl)cc1)Nc1ccc(-c2cccc(-c3nc4ccc(F)cc4[nH]3)c2)cc1` [TCMDC-133186], the “% Inhibition” value is on record as -8.569%.

Regarding `Cc1[nH]c(C)c(-c2ccc(Oc3cc(Cl)cc(Cl)c3)cc2)c(=O)c1Br` [TCMDC-137392], the “% Inhibition” value was determined as 48.81%.

In the case of `CCCCCCCCn1c2c(c(=N)c3c1CCC3)CCC2` [TCMDC-125309], the “% Inhibition” value amounted to 92.39%. The result for `O=S(=O)(c1cc2ccccc2s1)N(CCC(O)(C(F)(F)F)C(F)(F)F)Cc1cccc(O)c1` [TCMDC-133477] reads 95.75%. The figure for `O=C(Nc1cccc(-c2ccc(-c3nc4ccc(F)cc4[nH]3)cc2)c1)c1ccncc1` [TCMDC-136961] is -22.91%; for `CC(C)C[C@@H](/C=N/N1CC(=O)NC1=O)NC(=O)[C@H](CC(C)C)NC(=O)c1ccc(OCCN2CCOCC2)cc1` [TCMDC-136200] it is 6.414%.

Source of the values: article PMC4552634, “A New Set of Chemical Starting Points with Plasmodium falciparum Transmission-Blocking Potential for Antimalarial Drug Discovery” (PLoS ONE, 2015).
